What all share (conditions): concentration: 1 μM,replicates: in singlicate; n = 1
In assay [1] the test system is T1, IKK-alpha.
T1 construct: gene CHUK

Assay [2] has as its system T2, IKK-beta.
T2 construct: gene IKBKB

For assay [3], the system named is T3, IKK-epsilon.
T3 construct: gene IKBKE

Assay [4] has as its system INSRR.
The subject of assay [5] is INSR.
In assay [6] the test system is IRAK1.
For assay [7], the system named is IRAK3.
For assay [8], the system named is IRAK4.
The subject of assay [9] is ITK.
In assay [10] the test system is JAK1(JH1domain-catalytic).
The subject of assay [11] is JAK1(JH2domain-pseudokinase).
Assay [12] has as its system JAK2(JH1domain-catalytic).
For assay [13], the system named is JAK3(JH1domain-catalytic).
Assay [14] concerns T4, JNK1.
T4 construct: gene MAPK8

The test system of assay [15] is T5, JNK2.
T5 construct: gene MAPK9

The subject of assay [16] is T6, JNK3.
T6 construct: gene MAPK10

For assay [17], the system named is KIT-autoinhibited.
In assay [18] the test system is KIT.
Assay [19] relates to LATS1.
The test system of assay [20] is LATS2.

Molecules are shown by their SMILES.
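Note: KINOMEscan kinase panel screen.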

In the case of `NC(=O)c1ccc(-c2cc3ncnc(SCC(=O)O)c3s2)cc1`, the “%Inh” value was determined as 0% in assay [1]; 0% in [2]; 0% in [3]; 0% in assay [4]; 0% in assay [5]; 70% in assay [6]. For the same compound, the “%Inh” value in [7] is 9%; in [8], 0%; in assay [9], 0%; in [10] it was 0%; in assay [11], 50%; in [12], 0%. The “%Inh” value in [13] came to 22%; in assay [14], 22%; in assay [15], 0%; in [16] it was 0%; in assay [17], 22%; in [18] it was 68%. The “%Inh” value in assay [19] and in assay [20] was 0% each time.
For the compound `Cn1ccc2ncnc(Oc3ccc(NC(=O)Nc4ccnc(C(F)(F)F)c4)c(Cl)c3)c21`, the “%Inh” value is reported as 46% in assay [1]; 13% in assay [2]; 0% in [3]; 3% in [4]; 5% in assay [5]; 14% in assay [6]. The “%Inh” value stood at 0% in [7]; 12% in assay [8]; 0% in [9]; 1% in [10]; 1% in assay [11]; 0% in assay [12]. Also, the “%Inh” value in [13] is 2%; in [14], 0%; in assay [15], 0%; in assay [16], 0%; in [17], 22%; in assay [18], 99.8%. In addition, the results for the “%Inh” value in [19] and in assay [20] were 11% and 0%, respectively.
Regarding `CC(=O)Nc1nc2cnc(Nc3cc(NC(=O)c4cccc(CC(C)(C)C#N)c4)ccc3C)nc2s1`, the “%Inh” value was determined as 0% in assay [1]; 1% in [2]; 28% in assay [3]; 4% in [4]; 16% in [5]; 9% in assay [6]. Besides, the “%Inh” value is 27% in assay [7]; 8% in [8]; 0% in assay [9]; 27% in [10]; 25% in assay [11]; 0% in [12]. Moreover, the “%Inh” value stood at 0% in [13]; 33% in assay [14]; 41% in assay [15]; 43% in assay [16]; 36% in assay [17]; 100% in [18]. Further, the “%Inh” value was 7% in [19] and 47% in assay [20].
For the compound `CCNCC(Cc1ccccc1)NC(=O)c1cc(Br)c(-c2ccnc3[nH]ccc23)s1.Cl.Cl` (centres unmarked) [GSK1383280], the “%Inh” value in [1] is given as 3%; in [2] it was 33%; in [3] it was 19%; in assay [4] it was 0%; in assay [5], 0%; in assay [6] it was 42%. The “%Inh” value in assay [7] is reported as 36%; in assay [8] it was 17%; in [9], 14%; in assay [10], 36%; in assay [11], 0%; in [12], 82%. In addition, the “%Inh” value in [13] is given as 87%; in [14] it was 33%; in assay [15], 10%; in [16], 1%; in [17], 0%; in assay [18], 50%. Moreover, the “%Inh” value in [19] is 43%; in assay [20] it was 82%.

The record behind these values is paper PMC5540273 (PLoS ONE, 2017).
